Rin1-Abl PPI inh: inhibitors of Rin1-Abl protein binding, primary screen, biochemical, TR-FRET; inhibition, % at 7.35 µM; 0.4% of 360,000 active; AID 588664, 2011; in the data active = inhibition above about 5%, passing the limit was not always enough
Target sequence (P00519 whole entry, looked up): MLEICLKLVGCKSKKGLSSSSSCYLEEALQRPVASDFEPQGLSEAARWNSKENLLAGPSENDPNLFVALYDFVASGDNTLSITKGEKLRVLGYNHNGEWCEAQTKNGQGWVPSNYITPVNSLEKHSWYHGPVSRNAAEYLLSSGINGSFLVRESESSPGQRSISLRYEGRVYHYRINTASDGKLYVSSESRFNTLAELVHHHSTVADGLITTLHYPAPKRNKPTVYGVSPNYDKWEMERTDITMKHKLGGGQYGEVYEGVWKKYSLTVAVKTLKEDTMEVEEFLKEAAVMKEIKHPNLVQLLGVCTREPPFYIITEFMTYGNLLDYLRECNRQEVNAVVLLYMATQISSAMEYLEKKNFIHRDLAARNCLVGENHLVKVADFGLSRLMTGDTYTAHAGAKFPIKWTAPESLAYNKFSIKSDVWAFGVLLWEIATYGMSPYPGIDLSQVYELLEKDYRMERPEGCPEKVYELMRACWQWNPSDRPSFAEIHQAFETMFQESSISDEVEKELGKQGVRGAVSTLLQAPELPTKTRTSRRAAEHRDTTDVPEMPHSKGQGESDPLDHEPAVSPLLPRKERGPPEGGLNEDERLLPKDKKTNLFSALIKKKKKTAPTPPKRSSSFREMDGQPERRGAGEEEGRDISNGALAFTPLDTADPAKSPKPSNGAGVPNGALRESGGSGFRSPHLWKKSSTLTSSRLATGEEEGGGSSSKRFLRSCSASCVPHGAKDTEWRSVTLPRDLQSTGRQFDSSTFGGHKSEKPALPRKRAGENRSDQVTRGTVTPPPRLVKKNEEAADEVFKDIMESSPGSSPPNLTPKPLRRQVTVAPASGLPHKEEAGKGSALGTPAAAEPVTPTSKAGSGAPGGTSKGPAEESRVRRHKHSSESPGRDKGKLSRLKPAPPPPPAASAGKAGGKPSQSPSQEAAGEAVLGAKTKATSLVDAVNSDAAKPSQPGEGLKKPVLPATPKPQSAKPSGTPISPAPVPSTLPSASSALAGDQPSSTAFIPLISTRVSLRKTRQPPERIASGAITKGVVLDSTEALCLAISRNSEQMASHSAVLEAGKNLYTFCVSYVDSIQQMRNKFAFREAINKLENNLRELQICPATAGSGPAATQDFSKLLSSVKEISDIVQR
Target sequence (Q13671 whole entry, looked up): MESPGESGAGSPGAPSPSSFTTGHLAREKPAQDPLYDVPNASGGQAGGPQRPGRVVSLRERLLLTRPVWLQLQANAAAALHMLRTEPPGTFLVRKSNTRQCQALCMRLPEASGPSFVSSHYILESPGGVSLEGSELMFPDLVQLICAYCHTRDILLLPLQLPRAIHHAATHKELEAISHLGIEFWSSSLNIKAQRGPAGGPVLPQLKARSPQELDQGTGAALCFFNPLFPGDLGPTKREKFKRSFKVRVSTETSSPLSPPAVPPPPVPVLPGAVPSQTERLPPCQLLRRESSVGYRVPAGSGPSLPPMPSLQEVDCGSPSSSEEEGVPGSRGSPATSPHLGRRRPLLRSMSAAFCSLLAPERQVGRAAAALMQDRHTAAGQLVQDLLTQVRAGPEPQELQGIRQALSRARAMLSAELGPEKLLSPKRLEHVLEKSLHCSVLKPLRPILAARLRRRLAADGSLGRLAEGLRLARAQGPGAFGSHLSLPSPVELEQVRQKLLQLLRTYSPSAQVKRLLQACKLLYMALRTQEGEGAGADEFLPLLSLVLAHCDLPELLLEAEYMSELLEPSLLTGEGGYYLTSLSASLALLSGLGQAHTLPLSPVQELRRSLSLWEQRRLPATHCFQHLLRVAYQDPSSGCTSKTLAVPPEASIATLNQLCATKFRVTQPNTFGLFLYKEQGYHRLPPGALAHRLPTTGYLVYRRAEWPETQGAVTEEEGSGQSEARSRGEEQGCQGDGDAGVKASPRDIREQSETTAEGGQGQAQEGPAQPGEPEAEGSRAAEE
ATG4B inh: ATG4B protease inhibitors, primary screen, biochemical, fluorescence, uHTS | 0.51% of 340,000 active | ATG4B cleavage of LC3-PLA2, NBD-HPC fluorescence, 1 h | inhibition, % at 8.33 µM | Cysteine protease ATG4B (Homo sapiens), Q9Y4P1 | AID 504462, 2011; in the data active = inhibition above about 40%
SUMO1 PPI mod: modulators of SUMO1 protein-protein interactions, primary screen, biochemical, uHTS | Small ubiquitin-related modifier 1 (Homo sapiens), P63165 | SUMO1 binding to a labelled peptide, TR-FRET, 1 h | inhibition, % at 20 µM | 0.33% of 360,000 active | AID 602429, 2012; in the data active = inhibition above about 37%
Neddyl block: inhibitors of cullin neddylation, primary screen, biochemical, TR-FRET, uHTS, NAE and Ubc12; inhibition, % at 25 µM; 0.58% of 360,000 active; in the data active = inhibition above about 36%
Each line names hits and unclear results; the compound was inactive in the other large screens; ! = not active in a repeat. Hits are enriched below; roughly 1.7% of the tested compounds scored in any of these assays.

CC(=O)Nc1cccc(C(=O)NC(C)c2ccc(-n3ccnc3)cc2)c1 (centres undefined)	none
C[C@H](CO)N1C[C@H](C)[C@H](CN(C)S(=O)(=O)c2cccc(C#N)c2)OCc2cnnn2CCCC1=O	none (no result: ATG4B inh)
Cc1[nH]c2ccccc2c1C(=O)C(C)OC(=O)c1ccccc1NCCO (centres undefined)	Neddyl block 54.4
C=Cc1c(C)c2cc3[nH]c(cc4nc(cc5nc(cc1[nH]2)C(C)=C5CCC(=O)O)C(CCC(=O)O)=C4C)c(C)c3C=C	ATG4B inh 48!, SUMO1 PPI mod 112!
COc1cccc(-c2ccc(C#N)c(OC(=O)c3c(Cl)cccc3Cl)n2)c1	none (not shown: Neddyl block)
O=C(Cn1cc(COc2ccc3ccccc3c2)nn1)NS(=O)(=O)c1cccc(OC(F)F)c1	none (no result: ATG4B inh)
NS(=O)(=O)c1ccc(-c2ccc(/C=C3\C(=O)Nc4cc(Cl)ccc43)o2)cc1	SUMO1 PPI mod 47.7
Oc1ccc(N=Nc2ccc3c(c2)OCCO3)c2ncccc12	Rin1-Abl PPI inh 9.2
Cc1ccc(-c2ccc3nnc(SCC(N)=O)n3n2)cc1	none (not shown: Neddyl block)
O=C(CCCN1C(=O)c2cccc3cccc(c23)C1=O)Nc1nccs1	SUMO1 PPI mod 50
O=C(c1cc(-c2ccco2)nc2ccccc12)N1CCCC(C(F)(F)F)C1 (centres undefined)	Neddyl block 60.3
O=C(COc1ccc2ccc(=O)oc2c1)Nc1ccc(N2CCCCC2)cc1	Neddyl block 61
O=C(N/N=C/c1ccc(Cl)c([N+](=O)[O-])c1)c1ccc2c(c1)OCCO2	SUMO1 PPI mod 80
O=C(CSc1ccc2nnc(-c3cccnc3)n2n1)Nc1ccccc1C(F)(F)F	Neddyl block 48.3
CCOC(=O)[C@]12CCC=C1N(Cc1ccc(Cl)cc1Cl)C(=O)[C@H](CC(=O)N1CCN(C(=O)c3ccco3)CC1)C2	none (no result: Rin1-Abl PPI inh, ATG4B inh)
CCOC(=O)N1CCC(N2C(=O)c3ccccc3C2Nc2ccc(S(=O)(=O)N3CCOCC3)cc2)CC1 (centres undefined)	Rin1-Abl PPI inh 14
O=C(NCc1ccccc1)c1nc(-c2c(F)cccc2F)oc1-c1ccccc1	Neddyl block 44.4 (not shown: Rin1-Abl PPI inh, ATG4B inh)
O=C(CC1C(=O)NCCN1Cc1ccc(F)cc1)NCCOc1cccnc1 (centres undefined)	none
O=C(O)C(c1ccccc1)N1C(=O)/C(=C\c2ccc(-c3ccc(Br)cc3)o2)SC1=S (centres undefined)	SUMO1 PPI mod 91
COc1cc(NC(=O)N[C@@H](Cc2c[nH]c3ccccc23)C(=O)O)c(C(=O)O)cc1OC	Neddyl block 45.5
COc1ccc2nc(/N=C(\N)NC(=O)C(C)(C)C)nc(C)c2c1	none (not shown: Neddyl block)
CCC(CC)C(C(=O)NCc1ccccc1)N1CCN(c2cccc(C)c2C)CC1 (centres undefined)	none (no result: Rin1-Abl PPI inh, ATG4B inh)
N#Cc1c(N2CCCC(O)C2)nc(N)c2c(N)nc3c(c12)CC(=O)N3C12CC3CC(CC(C3)C1)C2 (centres undefined)	SUMO1 PPI mod 56
Cc1cccc(CN2[C@H](COCc3ccccc3)C=CS2(=O)=O)c1	none (no result: ATG4B inh)
Cc1csc(NC(=O)c2cccc([N+](=O)[O-])c2C(=O)O)n1	none
COc1ccc2c(c1)c(C)cc[n+]2Cc1ccccc1	Neddyl block 42.7
CCNc1nc2c(c(=O)[nH]c(=O)n2C)n1CC(C)C	SUMO1 PPI mod 42.5
CC(=O)Nc1ccc(/C=C/c2nc3ccccc3o2)cc1	Neddyl block 46.7
Cc1c(CCC(=O)NCCCn2ccnc2)c(=O)oc2cc3occ(C(C)(C)C)c3cc12	Neddyl block 41.3
CN(C)CC1(C)Cc2ccsc2C1O (centres undefined)	none
N=C1/C(=C/c2ccc(-c3cccc(C(=O)O)c3)o2)C(=O)N=C2SC=C(c3ccccc3)N12	SUMO1 PPI mod 46
CCCCCCCCN1C(=O)[C@H](CC(=O)NCCCCc2ccccc2)C[C@@]2(C(=O)OC)CC(C)(C)CC=C12	none (no result: Rin1-Abl PPI inh, ATG4B inh)
O=C1c2ccccc2NC(c2ccccn2)N1c1ccc(Cl)cc1 (centres undefined)	Neddyl block 41.9
Cc1cccc(NC(=S)NCc2ccccc2Cl)c1C	none
COC1=C/C(=C/c2c(O)c(C#N)c3ccccn23)C=CC1=O	Neddyl block 39
COc1cccc(S(=O)(=O)N(C)C[C@H]2OCc3cnnn3CCCC(=O)N([C@@H](C)CO)C[C@@H]2C)c1	none (no result: ATG4B inh)
O=C(NCc1ccccc1)C(=O)NCC(c1ccco1)N1CCN(c2ccccc2F)CC1 (centres undefined)	Rin1-Abl PPI inh 4.7
CC1=C(C)CC(C(=O)NC2CCCC2)C(C(=O)O)C1 (centres undefined)	none
O=C(O)c1cc(O)c2c(c1)[C@@H]([C@H]1c3cc(C(=O)O)cc(O)c3C(=O)c3c(O[C@@H]4O[C@H](CO)[C@@H](O)[C@H](O)[C@H]4O)cccc31)c1cccc(OC3O[C@H](CO)[C@@H](O)[C@H](O)[C@H]3O)c1C2=O (some centres undefined)	SUMO1 PPI mod 119
Nc1c(C(=O)NC2CC2)c2nc3ccccc3nc2n1-c1ccc2c(c1)OCO2	Neddyl block 50.1
COc1ccc(-c2ccc3nnc(SCC(=O)N4CCCC4)n3n2)cc1	Neddyl block 55.9
O=C(CCCOc1ccccc1)N1CCN(S(=O)(=O)c2ccc(Cl)cc2)CC1	none
CC(C)Nc1ncnc2c1ncn2[C@H]1CN(Cc2ccccc2)C[C@@H](CO)O1	none (no result: ATG4B inh)
CCC(CC)NC(=O)COc1ccc(OC)cc1C=O	Neddyl block 42
C[C@@H]1CN([C@@H](C)CO)S(=O)(=O)c2ccc(Br)cc2O[C@H]1CN(C)C(=O)c1ccccc1F	none (no result: ATG4B inh)
CC1(c2ccc(Cl)cc2Cl)NC(=O)N(CC(=O)Nc2ccc3[nH]c(=O)[nH]c3c2)C1=O (centres undefined)	SUMO1 PPI mod 54
CCOCCCNC(=O)C(NC(=O)c1ccccc1O)c1ccc(Cl)cc1 (centres undefined)	Neddyl block 43
O=C(CSc1nnc(C2CC2)n1C1CC1)N1CCN(c2ccc(O)cc2)CC1	none (no result: ATG4B inh)
Cc1cc(OCC(=O)Nc2cccnc2)c2c(C)c(C)c(=O)oc2c1	SUMO1 PPI mod 76 (not shown: Neddyl block)
C[C@H]1CN([C@@H](C)CO)C(=O)c2cc(C#CC3(O)CCCC3)cnc2O[C@H]1CN(C)C(=O)C1CC1	none (no result: ATG4B inh)
CCOc1c(Cl)cc(CNc2ccc(S(N)(=O)=O)cc2)cc1OC	none
Cc1ccc2nc(SCC(=O)Nc3ccc(Cl)cc3)nc(=O)n2c1	SUMO1 PPI mod 86
COc1ccc(/C=N/Nc2cc(C)nc3c(C)cccc23)cc1	Neddyl block 52
O=C(Nc1nc(-c2ccccc2)cs1)C1CCCN(S(=O)(=O)c2ccccc2)C1 (centres undefined)	SUMO1 PPI mod 42
O=C1Nc2ccc(F)cc2C12Nc1ccccc1-c1nnc(SCc3ccccc3)nc1O2 (centres undefined)	none
COc1cc(/C=C2/C(=O)NN(c3ccc(Cl)cc3)C2=O)cc(Br)c1O	SUMO1 PPI mod 75
CC(C)C[C@H]1CN(CCCC[C@@H]2CNC(=O)C(=O)N2CCc2ccccc2)C(=O)C(=O)N1CCC1CCCCC1	none (no result: Rin1-Abl PPI inh, ATG4B inh)

Bioassay records from PubChem.
